“And” between values parts separate entries of the source, which are not always exact repeats. Equal values may be shown once. The source made the active and inactive calls.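 Rule for the calls: active = inhibition reaching about 16% in any single replicate (limit read from the data); inactive = the rest.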
molecular target: Hexokinase HKDC1 (Homo sapiens) (UniProt Q2TB90); experiment: compounds lowering human HKDC1 activity – biochemical, single concentration, confirmation (AID 504710); conditions: recombinant HKDC1, G6PDH/diaphorase/resazurin fluorescence; at 20 µM; hits give high values
Sequence (Q2TB90 whole entry, looked up): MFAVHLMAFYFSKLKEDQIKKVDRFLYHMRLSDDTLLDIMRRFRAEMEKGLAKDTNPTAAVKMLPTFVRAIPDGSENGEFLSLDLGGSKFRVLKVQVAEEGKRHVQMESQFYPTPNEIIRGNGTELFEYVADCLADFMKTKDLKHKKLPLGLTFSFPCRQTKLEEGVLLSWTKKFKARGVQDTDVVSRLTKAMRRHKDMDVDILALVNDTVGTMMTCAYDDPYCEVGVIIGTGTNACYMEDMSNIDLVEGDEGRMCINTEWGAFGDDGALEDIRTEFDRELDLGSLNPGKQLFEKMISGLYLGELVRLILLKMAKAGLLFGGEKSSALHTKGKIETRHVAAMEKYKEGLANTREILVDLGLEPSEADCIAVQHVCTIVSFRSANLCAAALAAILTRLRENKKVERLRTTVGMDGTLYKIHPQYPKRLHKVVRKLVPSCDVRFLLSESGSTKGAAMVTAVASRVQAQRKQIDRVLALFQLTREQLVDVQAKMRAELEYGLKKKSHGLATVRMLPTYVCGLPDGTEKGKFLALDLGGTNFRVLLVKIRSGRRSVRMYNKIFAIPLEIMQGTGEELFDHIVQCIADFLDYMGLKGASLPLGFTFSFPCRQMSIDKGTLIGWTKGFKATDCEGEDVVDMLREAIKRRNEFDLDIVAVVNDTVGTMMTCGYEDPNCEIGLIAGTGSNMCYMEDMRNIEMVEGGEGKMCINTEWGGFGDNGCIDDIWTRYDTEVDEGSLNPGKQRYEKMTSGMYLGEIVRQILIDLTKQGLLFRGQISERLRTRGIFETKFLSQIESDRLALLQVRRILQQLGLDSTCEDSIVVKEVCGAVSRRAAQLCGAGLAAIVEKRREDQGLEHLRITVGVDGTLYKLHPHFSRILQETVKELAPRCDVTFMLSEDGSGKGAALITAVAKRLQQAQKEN

Row | Structure (SMILES) | inhibition
1 | Cc1ccc(SC2=C(Sc3ccc(C)cc3)C(=O)c3ccccc3C2=O)cc1 | 69% (active)
2 | Cc1ccc(S(=O)(=O)/N=C2\C=C(Nc3cccc(C(=O)O)c3)C(=O)c3ccccc32)c(C)c1 | 57.8% (active)
3 | O=S(=O)(O)c1ccc(O)c2cc(Nc3ccccc3)ccc12 | 44.1% (active)
4 | CCN(CC)c1ccc2c(c1)oc(=O)c1c(Cl)cc(=O)oc12 | 47.7% (active)
5 | O=C(NNC(=S)Nc1ccc(Cl)c(Cl)c1)c1ccccn1 | -74.1% (inactive)
6 | Cc1cc(C)n2nc(SCc3nnc(SCc4ccccc4C)s3)nc2n1 | 69.2% (active)
7 | COc1ccc2[nH]c3c4c(ccc3c2c1)C(=O)C=CC4=O | 32.9% (active)
8 | COc1ccc(NC(=O)Cc2c[nH]c3ccccc23)cc1S(=O)(=O)N1CCCCC1 | -35.1% (inactive)
9 | CC(C)(C)c1ccc(-c2csc(NNC3=NCCCCC3)n2)cc1 | -39.4% (inactive)
10 | Cn1cnnc1SC1c2cccc3cccc(c23)C1NS(=O)(=O)c1ccccc1 (configuration not stated) | -64% (inactive)
11 | NC(=NCCCCCCN=C(N)/N=C(\N)Nc1ccc(Cl)cc1)/N=C(\N)Nc1ccc(Cl)cc1 | 49.3% (active) and 46.4% (active)
12 | O=NNc1nc2ccccc2n1Cc1ccccc1 | -44.2% (inactive)
13 | CC(=NNC(=S)SCc1ccccc1)c1ccccn1 | -28.3% (inactive)
14 | Cc1cccc(-n2c3nc(=O)[nH]c(=O)c-3cc3cc([N+](=O)[O-])ccc32)c1 | 46.6% (active)
15 | CC(C)Nc1nnc(SCC(=O)Nc2ccc3c(c2)C(=O)c2ccccc2C3=O)s1 | 53.5% (active)
16 | O=[N+]([O-])c1ccc(Sc2nc3ccccc3o2)c([N+](=O)[O-])c1 | 30.4% (active)
17 | O=C(O)CSc1cc(NS(=O)(=O)c2ccc(Cl)cc2)c2ccccc2c1O | 45.6% (active)
18 | O=C(CSc1nnc(CCCN2C(=O)c3cccc4cccc(c34)C2=O)n1-c1ccccc1)N1CCCCC1 | 48.3% (active)
19 | COc1ccc(/C=C/C(=O)NC(=S)NNC(=O)c2cnccn2)cc1 | -58.3% (inactive)

Row | Structure (SMILES) | inhibition
20 | O=C(O)c1ccc(NC2=C(Cl)C(=O)c3ccccc3C2=O)cc1 | -94.3% (inactive)
21 | Cc1ccc(-n2c3nc(=O)[nH]c(=O)c-3cc3cc([N+](=O)[O-])ccc32)cc1C | 65.3% (active)
22 | CC(C)c1nc2oc3c(NCCO)ncnc3c2c2c1COC(C)(C)C2 | 66.2% (active)
23 | C=CCn1c(SCC(=O)Nc2sc3c(c2C#N)CCC(C)C3)nc2cc(C(=O)O)ccc2c1=O (configuration not stated) | 32.7% (active)
24 | O=C(NCCc1ccccc1)c1cnn2c(C(F)F)cc(C3CC3)nc12 | 59.8% (active)
25 | COc1ccc(C(=O)c2coc3c2C(=O)C(=O)c2ccccc2-3)cc1 | 44.8% (active)
26 | O=C1NC(=S)N/C1=C/c1cc2c(cc1[N+](=O)[O-])OCO2 | -36.6% (inactive)
27 | Cc1cc(C)c(S(=O)(=O)Nc2cc(SCC(=O)O)c(O)c3ccccc23)cc1C | 41.5% (active)
28 | O=C(CSc1nnc(CCCN2C(=O)c3cccc4cccc(c34)C2=O)n1-c1ccccc1)N1CCN(CCO)CC1 | 47.6% (active)
29 | Clc1cccc(N=C2NN=C(c3ccc4c(c3)OCCO4)CS2)c1 | -99.6% (inactive)
30 | COc1ccc(-c2cc(C(=O)NNC(=S)NC(=O)c3c(-c4ccccc4)noc3C)[nH]n2)cc1 | -50.1% (inactive)
31 | CCOC(=O)/C=C(\C)Sc1cc(O)c2ccccc2c1O | 53.6% (active)
32 | Cc1ccc2cc(CCNC(=O)c3ccc(S(=O)(=O)N4CCCCC4)cc3)c(=O)[nH]c2c1 | 39.8% (active)
33 | COc1ccc(CN2C(=O)c3cccnc3C2O)cc1 (configuration not stated) | 35.8% (active)
34 | Clc1ccc(N=c2ssnc2Cl)nc1 | -79.7% (inactive)
35 | COc1cc(C2c3c([nH]c(=O)[nH]c3=O)Nc3ccc4ccccc4c32)cc(OC)c1OC (configuration not stated) | 43.5% (active)
36 | COc1ccc(-n2c(C)cc(C(=O)CCl)c2C)cc1 | 34.3% (active)
37 | CC(NNC(=S)N1CCN(c2ccccn2)CC1)c1nccc2ccccc12 (configuration not stated) | -74.7% (inactive)

From PubChem BioAssay AID504710 (Sanford-Burnham Center for Chemical Genomics, 2011)
